Bioassay records deposited in PubChem BioAssay by Columbia University Molecular Screening Center.
IL1B NFkB pot = enhancers of NFkB p65 translocation in HUVEC – imaging, IL-1B stimulus, high-content imaging, primary screen; HUVEC IL-1B NFkB p65 nuclear translocation imaging; hit rate 0.3% among 94,000; AID 819, 2007; activation, % at 2 µM;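 active = activation above 40%, about the mean plus 3 SD, also judged a hit on visual image review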;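 also: percent activation is computed from the nuclear over cytoplasmic p65 intensity ratio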
HUVEC tox TNFa = cytotoxicity in TNFa-stimulated HUVEC, primary screen, cytotoxicity control for VCAM1 expression modulator project, imaging, Hoechst nuclei count | hit rate 0.17% among 93,000 | HUVEC TNFalpha-stimulated, Hoechst cell count | cell count reduction, % at 2 µM;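 active = cell count reduction exceeding the screen mean by over 5 SD, scaled to untreated wells per plate, cut at about 78% in these data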;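 also: cells counted after 24 h of TNF alpha exposure following the 1 h pretreatment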
E-sel TNF inh = E-selectin induction blockers in HUVEC – imaging, immunofluorescence, high content, primary screen. inhibition, % at 2 µM. hit rate 0.71% among 120,000. HUVEC TNFa-induced E-selectin immunofluorescence;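 active = inhibition above the batch mean plus 3 SD, and confirmed as a hit on visual image review, cut at about 43% in these data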;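 also: 0% = TNF-stimulated DMSO wells and 100% = unstimulated control wells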
IL1B cytotox = cytotoxicity in IL-1B stimulated HUVEC, primary screen, cytotoxicity control for IL-1B NFkB translocation project, imaging, Hoechst nuclear count, IL-1B stimulus; HUVEC cell count loss; cell count reduction, % at 2 µM; hit rate 0.41% among 94,000; AID 845, 2007;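 active = cell count reduction more than 3 SD above the screen-wide mean, cut at about 70% in these data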;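 also: normalized per plate to untreated control cells as the no-loss baseline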
VCAM1 TNFa inh = inhibitors of TNFa-induced VCAM1 expression, primary screen, imaging, HUVEC, TNFa stimulus, immunofluorescence; inhibition, % at 2 µM; HUVEC TNFa-induced VCAM-1 immunofluorescence, high-content imaging; hit rate 0.48% among 95,000; AID 802, 2007;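 active = inhibition above the batch mean plus 3 SD, with images confirmed as a hit by eye, cut at about 37% in these data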;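 also: 0% = TNF-stimulated DMSO wells and 100% = unstimulated control wells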
IL1B NFkB inh = inhibitors of IL-1B driven NFkB p65 nuclear import, primary screen, imaging, HUVEC, IL-1B stimulus, high-content imaging; HUVEC IL-1B NFkB p65 nuclear translocation imaging; inhibition, % at 2 µM; hit rate 0.43% among 94,000;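 active = inhibition above about 30% together with a positive call from visual inspection of the well image, limit read from the data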;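 also: nuclear over cytoplasmic p65 intensity ratio measured by imaging; 0% = IL-1B stimulated DMSO wells and 100% = unstimulated DMSO wells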
* marks the source's active call; other numbers are inactive results; ? = inconclusive; nt = not tested or not shown. Rows were chosen to be rich in hits. Some 1.6% of all compounds tested hit in one or more screens of this group.

SMILES	IL1B NFkB pot	HUVEC tox TNFa	E-sel TNF inh	IL1B cytotox	VCAM1 TNFa inh	IL1B NFkB inh
COC(=O)CSc1nc2nc(C)c(Br)cc2[nH]1	-4	100*	11	-23	?	4
CCOc1ccc2nc(NC(=O)c3cccnc3)sc2c1	nt	nt	-6	nt	nt	nt
Cc1ccc(CNc2ccc(S(=O)(=O)N3CCOCC3)cc2[N+](=O)[O-])cc1	nt	nt	76*	nt	nt	nt
C=CCN(CC=C)S(=O)(=O)c1ccc2nc(NC(=O)C3CCCO3)sc2c1 (centres undefined)	nt	nt	10	nt	nt	nt
CCN(CC)S(=O)(=O)c1ccc(NC(=O)COC(=O)CCc2cc(OC)c(OC)c(OC)c2)cc1	nt	nt	23	nt	nt	nt
Cc1nc([N+](=O)[O-])c(Br)n1CC(=O)c1ccccc1	-9	-7	12	8	6	9
COc1ccc(Cl)cc1C(=O)NC(C)C	nt	nt	-17	nt	nt	nt
O=C(OCc1ccccc1)/C(=C/c1ccc(Cl)cc1)NC(=O)c1ccccc1Cl	40*	1	-13	-69	6	-40
CCCCS(=O)(=O)/C=C\C=C/S(=O)(=O)CCCC	-95	28	nt	58	86*	95*
O=C(C1CCC1)N1CCc2cc(S(=O)(=O)Nc3ccc4c(c3)OCCO4)ccc21	-13	63	1	-8	83*	13
CCOc1ccc(CCNC(=O)COC(=O)/C=C/c2ccc(OCC#N)c(OC)c2)cc1OCC	nt	nt	4	nt	nt	nt
O=C(CCSc1nc(-c2ccco2)cc(C(F)(F)F)n1)NCc1cccs1	47*	-15	32	-40	0	-47
O=C(CCSc1nc(-c2ccco2)cc(C(F)(F)F)n1)NCc1ccccn1	1	-36	0	-15	4	-1
COC(=O)N/N=C/c1ccc(-c2cc(Cl)ccc2Cl)o1	nt	nt	-5	nt	nt	nt
CC/C(O)=C1\C(=O)CCCC1=NCc1nc2ccccc2[nH]1	nt	nt	-1	nt	nt	nt
O=C(O)c1ncn(Cc2ccc(Br)cc2)c1C(=O)O	nt	nt	-22	nt	nt	nt
COc1ccccc1CN1CC(C(=O)N2CCN(c3ccc(F)cc3)CC2)CC1=O (centres undefined)	41*	10	5	-10	40	-41
COCCn1c(SCC(=O)Nc2ccc(Cl)cn2)nnc1-c1ccncc1	nt	nt	-4	nt	nt	nt
Cc1nn2c(N3CCN(C4CCCC4)CC3)cc(C(C)(C)C)nc2c1-c1ccccc1	6	-1	-5	82*	-2	-6
Cn1c(=O)oc2cc(S(=O)(=O)N3CCCC(C(=O)Nc4nccs4)C3)ccc21 (centres undefined)	41*	-18	17	12	19	-41
COc1ccc(-c2nnc(SCC(=O)N3CCOCC3)o2)cc1OC	nt	nt	96*	nt	nt	nt
O=C(CSc1nc2ccccc2[nH]1)N1CCN(S(=O)(=O)c2ccc(Cl)cc2)CC1	16	15	68*	-1	-8	-16
COc1cccc(N(CC(=O)N/N=C(\C)c2cccs2)S(C)(=O)=O)c1	nt	nt	2	nt	nt	nt
O=Cc1s/c(=N\S(=O)(=O)c2ccccc2)n(CCCCl)c1Cl	nt	nt	72*	nt	nt	nt
Cc1ccc(NC(=O)CSc2n[nH]c(=O)n2C2CC2)cc1S(=O)(=O)N1CCOCC1	nt	nt	1	nt	nt	nt
SMILES	IL1B NFkB pot	HUVEC tox TNFa	E-sel TNF inh	IL1B cytotox	VCAM1 TNFa inh	IL1B NFkB inh
Cc1[nH]c(=O)[nH]c(=O)c1NS(=O)(=O)c1ccccc1	nt	nt	32	nt	nt	nt
CCOC(=O)n1c(=O)[nH]c2ccc(Br)cc21	nt	nt	-16	nt	nt	nt
COc1ccccc1-c1cc(C(=O)N/N=C/C=C/c2ccccc2[N+](=O)[O-])c2ccccc2n1	42*	0	-19	-2	-18	-42
CCOC(=O)Cc1csc(SCC(=O)/C(C#N)=C(\C)N)n1	4	79*	14	4	59*	-4
COCCCNC(=S)N1CCN(c2ccc([N+](=O)[O-])cc2)CC1	nt	nt	65*	nt	nt	nt
Cc1cc(C)n(-c2nc3ccccc3nc2N2CCN(C(=O)c3ccc(Cl)cc3)CC2)n1	-9	nt	-16	8	92*	10
CC(C)NCCCCOc1ccccc1-c1ccccc1	nt	nt	-3	nt	nt	nt
Cc1ccc(Nc2cc(C)nn2-c2nc(C)cc(=O)[nH]2)cc1	-78	62	42	14	69	78*
Cc1cc(NC(=O)CCC(=O)N(Cc2ccco2)C2(C(=O)NC3CCCCC3)CCN(C)CC2)no1	-99	-2	-14	87*	3	99*
C=CCNC(=O)c1ccc(C(=O)c2ccccc2)cc1	-7	-17	nt	5	-41	7
Cc1ccc(C2Oc3ccccc3C3=C2C(c2cccs2)n2ncnc2N3)cc1 (centres undefined)	-7	-30	-1	88*	4	7
CC(NC(=O)COC(=O)Cc1ccsc1)C1CC2CCC1C2 (centres undefined)	0	49	-4	5	88*	0
CCCn1c(CN2CCN(c3cccc(Cl)c3)CC2)nc2c1c(=O)n(C)c(=O)n2C	-3	-20	62*	-1	5	3
COc1ccc(N2CCN(C(=O)CN(C)S(=O)(=O)c3cnc[nH]3)CC2)cc1	nt	nt	-7	nt	nt	nt
COc1ccc(C(CC(=O)c2ccccc2)S(=O)(=O)c2ccc(C)cc2)cc1 (centres undefined)	69*	-2	-30	-17	18	-69
Cc1cc(C(=O)NC2CCCc3ccccc32)c(C)o1 (centres undefined)	15	11	5	-26	5	-15
CCCCn1nnnc1NCc1ccc(OC)c(OC)c1	10	2	-23	-56	15	-10
O=C(COc1ccc(Cl)cc1Cl)NCc1ccco1	0	10	nt	-38	-20	0
CNc1nc(Nc2ccc(Br)cc2)nc(N)c1[N+](=O)[O-]	nt	nt	-29	nt	nt	nt
COCC(=O)N1CCN(c2nc3ccccc3o2)CC1	nt	nt	-16	nt	nt	nt
C#CC(=O)N(c1cccc(OC)c1)C(C(=O)NC1CCCC1)c1cccs1 (centres undefined)	13	22	99*	14	?	-13
COc1ccccc1C1CC(=O)NC(C)=C1C(=O)OC(C)C (centres undefined)	nt	nt	-15	nt	nt	nt
Cn1c(CNc2ccccc2O)nc2ccccc21	4	89*	nt	-8	59*	-4
O=C(Nc1ccccc1)c1nsnc1C(=O)Nc1ccccc1	nt	nt	-12	nt	nt	nt
CC(C)(CO)NCC(O)Cn1cc(C=O)c2ccccc21 (centres undefined)	nt	nt	90*	nt	nt	nt
C=C(C)CSc1nc2nc(C)c(Br)cc2[nH]1	-2	-6	13	-62	3	2
O=C(N/N=C/c1ccncc1)/C(=C/c1ccccc1)NC(=O)c1ccccc1	-3	-7	-39	-16	8	3
COC(=O)c1[nH]c2cc(OC)ccc2c1NC(=O)CN1CCC(C(N)=O)(N2CCCCC2)CC1	8	-15	2	-5	50*	-8
